# Results filed as inconclusive are left out. The source made the active and inactive calls.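 Rule for the calls, unless noted: active = normalized viability below 100% at a tested concentration; inactive = the rest.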
# Assays:
# [1] = sensitizers of A549 cells to miR-34 induction, primary screen, imaging, A549 dox-inducible miR-34, nuclei and caspase counts (AID 1347080;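 active = compounds whose cell count with miR-34 switched on is under 0.7 times the count with it off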); settings: A549 miR-34 inducible, Hoechst nuclei count, 48 h
# [2] = JHH-DIPG-1 glioma cell viability, MIPE5.0 library, CellTiter-Glo luminescence, qHTS (AID 1347067; cut-off not given, nearly all actives have AC50 up to about 26 µM;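 note: cells exposed to compound for 48 hours before readout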); settings: JHH-DIPG-1 glioma viability, CellTiter-Glo ATP luminescence
# [3] = SU-DIPG-XXV glioma cell viability, MIPE5.0 library, qHTS (AID 1347068; cut-off not given, nearly all actives have IC50 up to about 30 µM)
# [4] = survival rescue of mitochondrial mutant cells in low glucose, primary screen, MELAS cybrids, Rieske KO mouse fibroblasts, CellTiter-Glo (AID 1508586;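 active = mean z-score across replicates of 1.96 or higher in either the MELAS or the Rieske mutant cell line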;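 note: z relative to plate mean and SD of compound and empty wells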)
# [5] = growth inhibition of DIPG glioma cells, dose response, cell-based, SU-DIPG-XIII, MIPE5.0, CellTiter-Glo, qHTS (AID 1347064; cut-off not given, nearly all actives have AC50 up to about 23 µM); settings: SU-DIPG-XIII viability, CellTiter-Glo ATP luminescence
# [6] = viability loss in pontine glioma line – cell-based, SU-DIPG-XXV, MIPE5.0, CellTiter-Glo, qHTS, dose response (AID 1347065; cut-off not given, nearly all actives have AC50 up to about 26 µM;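 note: cells exposed to compound for 48 hours before ATP readout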); settings: CellTiter-Glo ATP luminescence
# [7] = growth inhibition of DIPG glioma cells, dose response, cell-based, SU-DIPG-IV, MIPE4.0, CellTiter-Glo, qHTS (AID 1347063; cut-off not given, nearly all actives have AC50 up to about 30 µM;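 note: compound exposure lasted 48 hours before the viability readout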); settings: SU-DIPG-IV viability, CellTiter-Glo ATP luminescence
# [8] = ovarian cancer cell viability with rucaparib, profiling panel, oncology-focused library, rucaparib conditional (AID 1508598); settings: patient-derived ovarian cancer cells, CellTiter-Glo viability, 144 h, stronger effect = lower value
# [9] = measured here: relative caspase fold change +Dox/-Dox
# [10] = measured here: total cells with miR-34 induction, stronger effect = lower value
# [11] = measured here: total cells without miR-34 induction
# [12] = stronger effect = lower value, cell number ratio, induced over uninduced
# [13] = MELAS cybrid survival, CellTiter-Glo 48 h, stronger effect = higher value
# [14] = Rieske KO mouse fibroblast survival, CellTiter-Glo 72 h
# [15] = at 0.000305 µM, OCI-C5x cells, with rucaparib 10 µM, 100% = cells with rucaparib alone
# [16] = at 0.000305 µM, OCI-C5x cells, without rucaparib
# [17] = at 0.000305 µM, OCI-P5x cells, with rucaparib 20 µM, 100% = cells with rucaparib alone
# [18] = at 0.000305 µM, OCI-P5x cells, without rucaparib
# [19] = at 0.00122 µM, OCI-C5x cells, with rucaparib 10 µM, 100% = cells with rucaparib alone
# [20] = at 0.00122 µM, OCI-C5x cells, without rucaparib
# [21] = at 0.00122 µM, OCI-P5x cells, with rucaparib 20 µM, 100% = cells with rucaparib alone
# [22] = at 0.00122 µM, OCI-P5x cells, without rucaparib
# [23] = at 0.00488 µM, OCI-C5x cells, with rucaparib 10 µM, 100% = cells with rucaparib alone
# [24] = at 0.00488 µM, OCI-C5x cells, without rucaparib
# [25] = at 0.00488 µM, OCI-P5x cells, with rucaparib 20 µM, 100% = cells with rucaparib alone
# [26] = at 0.00488 µM, OCI-P5x cells, without rucaparib
# [27] = at 0.0195 µM, OCI-C5x cells, with rucaparib 10 µM, 100% = cells with rucaparib alone
# [28] = at 0.0195 µM, OCI-C5x cells, without rucaparib
# [29] = at 0.0195 µM, OCI-P5x cells, with rucaparib 20 µM, 100% = cells with rucaparib alone
# [30] = at 0.0195 µM, OCI-P5x cells, without rucaparib
# [31] = at 0.0781 µM, OCI-C5x cells, with rucaparib 10 µM, 100% = cells with rucaparib alone
# [32] = at 0.0781 µM, OCI-C5x cells, without rucaparib
# [33] = at 0.0781 µM, OCI-P5x cells, with rucaparib 20 µM, 100% = cells with rucaparib alone
# [34] = at 0.0781 µM, OCI-P5x cells, without rucaparib
# [35] = at 0.313 µM, OCI-C5x cells, with rucaparib 10 µM, 100% = cells with rucaparib alone
# [36] = at 0.313 µM, OCI-C5x cells, without rucaparib
# [37] = at 0.313 µM, OCI-P5x cells, with rucaparib 20 µM, 100% = cells with rucaparib alone
# [38] = at 0.313 µM, OCI-P5x cells, without rucaparib
# [39] = at 1.25 µM, OCI-C5x cells, with rucaparib 10 µM, 100% = cells with rucaparib alone
# [40] = at 1.25 µM, OCI-C5x cells, without rucaparib
# [41] = at 1.25 µM, OCI-P5x cells, with rucaparib 20 µM, 100% = cells with rucaparib alone
# [42] = at 1.25 µM, OCI-P5x cells, without rucaparib
# [43] = at 5 µM, OCI-C5x cells, with rucaparib 10 µM, 100% = cells with rucaparib alone
# [44] = at 5 µM, OCI-C5x cells, without rucaparib
# [45] = at 5 µM, OCI-P5x cells, with rucaparib 20 µM, 100% = cells with rucaparib alone
# [46] = at 5 µM, OCI-P5x cells, without rucaparib
compound,measurement,setting,value
COC(=O)[C@@]1(O)CC2OC1(C)n1c3ccccc3c3c4c(c5c6ccccc6n2c5c31)C(=O)NC4 (some centres undefined),fold change,[1]; stronger effect = lower value,0.903 (inactive)
same,fold change,[1]; [9],1.29
same,cell count,[1]; [10],2180
same,cell count,[1]; [11],2410
CCCCC/C=C\C/C=C\C/C=C\C/C=C\CCCC(=O)NC1CC1,fold change,[1]; [12],1.01 (inactive)
same,fold change,[1]; [9],0.962
same,cell count,[1]; [10],5860
same,cell count,[1]; [11],5800
c1cc2cc(N3CCNCC3)ccc2cn1,fold change,[1]; [12],0.956 (inactive)
same,fold change,[1]; [9],0.665
same,cell count,[1]; [10],5380
same,cell count,[1]; [11],5630
CCCCC/C=C\C/C=C\C/C=C\C/C=C\CCCC(=O)NCC(O)CC(=O)O (centres undefined),fold change,[1]; [12],1.07 (inactive)
same,fold change,[1]; [9],1.27
same,cell count,[1]; [10],5440
same,cell count,[1]; [11],5070
Cc1sc2c(c1C)C(c1ccc(Cl)cc1)=NC(CC(N)=O)c1nnc(C)n1-2 (centres undefined),outcome,[2],inactive
same,outcome,[3],inactive
same,fold change,[1]; [12],0.978 (inactive)
same,fold change,[1]; [9],0.427
same,cell count,[1]; [10],5420
same,cell count,[1]; [11],5540
same,z-score,[4]; [13],0.425 (inactive)
same,z-score,[4]; [14],-3.88
CCCCC/C=C\C/C=C\C/C=C\C/C=C\CCCC(=O)N[C@@H](CO)C(=O)O,fold change,[1]; [12],1.06 (inactive)
same,fold change,[1]; [9],1.04
same,cell count,[1]; [10],5850
same,cell count,[1]; [11],5540
O=C(CCC/C=C\C[C@@H]1[C@@H](/C=C/[C@@H](O)COc2cccc(C(F)(F)F)c2)[C@H](O)C[C@@H]1O)NC(CO)CO,fold change,[1]; stronger effect = lower value,0.98 (inactive)
same,fold change,[1]; [9],0.862
same,cell count,[1]; [10],5260
same,cell count,[1]; [11],5370
CN=C(NS(=O)(=O)c1ccc(Cl)cc1)N1C[C@H](c2ccccc2)C(c2ccc(Cl)cc2)=N1,fold change,[1]; [12],0.982 (inactive)
same,fold change,[1]; [9],1.16
same,cell count,[1]; [10],5510
same,cell count,[1]; [11],5610
CC(=O)N1N=C(c2ccc(N)cc2)c2cc3c(cc2C[C@H]1C)OCO3,outcome,[5],inactive
same,outcome,[6],inactive
same,outcome,[2],inactive
same,outcome,[3],inactive
c1cc(N2CCNCC2)c2cnccc2c1,fold change,[1]; [12],0.965 (inactive)
same,fold change,[1]; [9],0.639
same,cell count,[1]; [10],5540
same,cell count,[1]; [11],5740
CCCCC/C=C\C/C=C\C/C=C\C/C=C\CCCC(=O)OCCN,fold change,[1]; [12],0.993 (inactive)
same,fold change,[1]; [9],0.893
same,cell count,[1]; [10],5780
same,cell count,[1]; [11],5820
O=S(=O)(CC1CS1)c1ccc(Oc2ccccc2)cc1 (centres undefined),AC50,[7],20.9 µM (active)
same,AC50,[2],23.5 µM (active)
same,outcome,[3],inactive
same,fold change,[1]; [12],0.961 (inactive)
same,fold change,[1]; [9],0.577
same,cell count,[1]; [10],8270
same,cell count,[1]; [11],8600
same,z-score,[4]; [13],-0.354 (inactive)
same,z-score,[4]; [14],-1.56
same,viability,[8]; [15],114% (inactive)
same,viability,[8]; [16],110% (inactive)
same,viability,[8]; [17],95.3% (active)
same,viability,[8]; [18],95.4% (active)
same,viability,[8]; [19],112% (inactive)
same,viability,[8]; [20],111% (inactive)
same,viability,[8]; [21],98.5% (active)
same,viability,[8]; [22],92.4% (active)
same,viability,[8]; [23],121% (inactive)
same,viability,[8]; [24],102% (inactive)
same,viability,[8]; [25],89.9% (active)
same,viability,[8]; [26],97.6% (active)
same,viability,[8]; [27],122% (inactive)
same,viability,[8]; [28],112% (inactive)
same,viability,[8]; [29],91% (active)
same,viability,[8]; [30],94.3% (active)
same,viability,[8]; [31],121% (inactive)
same,viability,[8]; [32],102% (inactive)
same,viability,[8]; [33],85.3% (active)
same,viability,[8]; [34],91.2% (active)
same,viability,[8]; [35],120% (inactive)
same,viability,[8]; [36],101% (inactive)
same,viability,[8]; [37],84.7% (active)
same,viability,[8]; [38],93.5% (active)
same,viability,[8]; [39],117% (inactive)
same,viability,[8]; [40],111% (inactive)
same,viability,[8]; [41],79% (active)
same,viability,[8]; [42],82.1% (active)
same,viability,[8]; [43],108% (inactive)
same,viability,[8]; [44],110% (inactive)
same,viability,[8]; [45],80.3% (active)
same,viability,[8]; [46],81.4% (active)
CCCCC/C=C\C/C=C\C/C=C\C/C=C\CCCC(=O)O[C@H](COC(=O)CCCCCCCCCCCCCCCCC)COP(=O)([O-])OCC[N+](C)(C)C,fold change,[1]; [12],0.924 (inactive)
same,fold change,[1]; [9],0.766
same,cell count,[1]; [10],5220
same,cell count,[1]; [11],5650
CCCCC/C=C\C/C=C\C/C=C\C/C=C\CCC(C)C(=O)NCCF (centres undefined),fold change,[1]; [12],1.05 (inactive)
same,fold change,[1]; [9],1.21
same,cell count,[1]; [10],5220
same,cell count,[1]; [11],4990
COc1ccc(/C=C\c2cc(OC)cc(OC)c2)cc1,fold change,[1]; [12],1.08 (inactive)
same,fold change,[1]; [9],1.44
same,cell count,[1]; [10],1220
same,cell count,[1]; [11],1130
CCNC(=O)[C@H]1O[C@@H](n2cnc3c(N)ncnc32)[C@@H](O)C1O (some centres undefined),fold change,[1]; [12],0.967 (inactive)
same,fold change,[1]; [9],0.965
same,cell count,[1]; [10],6150
same,cell count,[1]; [11],6360
C=C(C)[C@@H]1CCC(C)=C[C@H]1c1c(C)cc(O)cc1O,fold change,[1]; [12],0.943 (inactive)
same,fold change,[1]; [9],0.916
same,cell count,[1]; [10],5200
same,cell count,[1]; [11],5510
C=CCO/N=C(/C[C@H]1O[C@@H]2O[C@]3(C)CC[C@H]4[C@H](C)CC[C@@H]([C@H]1C)[C@@]24OO3)[C@H]1O[C@@H]2O[C@]3(C)CC[C@H]4[C@H](C)CC[C@@H]([C@H]1C)[C@@]24OO3,AC50,[7],0.209 µM (active)
Cc1sc2c(c1C)C(c1ccc(Cl)cc1)=N[C@@H](CC(N)=O)c1nnc(C)n1-2,outcome,[2],inactive
same,outcome,[3],inactive
same,viability,[8]; [15],106% (inactive)
same,viability,[8]; [16],111% (inactive)
same,viability,[8]; [17],89.8% (active)
same,viability,[8]; [18],93.2% (active)
same,viability,[8]; [19],111% (inactive)
same,viability,[8]; [20],124% (inactive)
same,viability,[8]; [21],100% (inactive)
same,viability,[8]; [22],96.7% (active)
same,viability,[8]; [23],99.7% (active)
same,viability,[8]; [24],94.7% (active)
same,viability,[8]; [25],97.5% (active)
same,viability,[8]; [26],97.3% (active)
same,viability,[8]; [27],64.4% (active)
same,viability,[8]; [28],66.5% (active)
same,viability,[8]; [29],82.4% (active)
same,viability,[8]; [30],90% (active)
same,viability,[8]; [31],38.4% (active)
same,viability,[8]; [32],48.1% (active)
same,viability,[8]; [33],54.9% (active)
same,viability,[8]; [34],77.6% (active)
same,viability,[8]; [35],20.3% (active)
same,viability,[8]; [36],29.5% (active)
same,viability,[8]; [37],31.5% (active)
same,viability,[8]; [38],66.2% (active)
same,viability,[8]; [39],16.4% (active)
same,viability,[8]; [40],26.3% (active)
same,viability,[8]; [41],24% (active)
same,viability,[8]; [42],64.7% (active)
same,viability,[8]; [43],14.7% (active)
same,viability,[8]; [44],20.8% (active)
same,viability,[8]; [45],19% (active)
same,viability,[8]; [46],56.3% (active)

# From PubChem BioAssay
